Compound activity: PubChem, National Center for Advancing Translational Sciences (NCATS)
Compounds with a hit are over-represented: about 12% of the library has one in this group of screens.
JMJD2A Tudor inh: inhibitors of human JMJD2A Tudor domain; Potency, µM (top dose mostly 114 µM), without a hit: at the top dose activity change, negative = inhibition, most hits filed as inhibitors; O75164; AID 504339; AlphaScreen JMJD2A-Tudor / H3K4me3 peptide binding; 390,000 compounds, 4.4% hits; also: % is scaled to controls: 0 for no effect and ±100 for the full control effect; nearly all actives have a fitted effect of over 50% in size
G9a block: blocks human histone lysine methyltransferase G9a; Potency, µM (titrated, usually from 102 µM), for inactives: at the highest dose activity, negative = inhibition, hits mostly inhibitors; 350,000 compounds, 8.8% hits; AID 504332; G9a H3K9 monomethylation, AlphaScreen, 2 h; Q96KQ7; also: % is scaled to controls: 0 for no effect and ±100 for the full control effect; nearly all actives have a fitted effect of over 75% in size
Target sequence (Q96KQ7 913-1193 limits assumed): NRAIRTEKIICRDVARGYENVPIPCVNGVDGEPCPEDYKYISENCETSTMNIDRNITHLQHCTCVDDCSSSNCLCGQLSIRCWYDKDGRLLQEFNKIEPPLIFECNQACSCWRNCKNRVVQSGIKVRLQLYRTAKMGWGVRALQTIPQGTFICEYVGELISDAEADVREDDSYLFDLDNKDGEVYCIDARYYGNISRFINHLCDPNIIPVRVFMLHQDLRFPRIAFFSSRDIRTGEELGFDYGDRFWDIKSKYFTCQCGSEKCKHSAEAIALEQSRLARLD
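G9a (20 nM) was preincubated 15 min with compound, then reacted 2 h at room temperature with 500 nM biotin-H3K9 peptide and 20 µM SAM. Monomethyl-H3K9 detected by AlphaScreen using anti-H3K9me1 antibody.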
PLK1 PBD inh: blocks phosphopeptide binding to human PLK1 polo-box domain; Plk1 PBD binding of FITC phosphopeptide, fluorescence polarization; 360,000 compounds, 2.8% hits; Potency, µM, for the others: max response, negative = inhibition, actives largely listed as inhibitors; also: series mostly up to about 57 µM; % is scaled to controls: 0 for no effect and ±100 for the full control effect; nearly all actives have a fitted effect of over 65% in size
HP1b chromo inh: inhibitors of HP1-beta chromodomain binding to methylated histone tails; AlphaScreen HP1-beta / biotin-H3K9me3 peptide binding; AID 540317; P83916; Potency, µM (top dose mostly 114 µM), for inactives: at the highest dose activity change, negative = inhibition, hits mostly inhibitors; 390,000 compounds, 0.56% hits; also: nearly all actives have a fitted effect of over 70% in size
Target sequence (P83916 whole entry, looked up): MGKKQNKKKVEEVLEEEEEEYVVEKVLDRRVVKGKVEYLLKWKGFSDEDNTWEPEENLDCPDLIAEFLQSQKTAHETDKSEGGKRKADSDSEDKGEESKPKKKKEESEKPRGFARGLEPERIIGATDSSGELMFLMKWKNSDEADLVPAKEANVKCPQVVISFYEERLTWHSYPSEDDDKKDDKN
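AlphaScreen: HP1-beta (50 nM) preformed 30 min with biotin-H3(1-18)K9me3 peptide (50 nM) in PBS pH 7.4, 0.01% Tween-20. Compound added for 30 min at RT, then streptavidin donor/nickel chelate acceptor beads (10 ug/mL) for 30 min.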
Sfp PPTase inh: blocks B. subtilis Sfp PPTase activity; Q9F4F7; Biochemical Sfp PPTase activity, qHTS; Potency, µM, without a hit: largest response in the series, negative = inhibition, most hits filed as inhibitors; 310,000 compounds, 3.5% hits;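 also: the enzyme is Sfp with the accession as filed and its product quenches rhodamine fluorescence; 0% = enzyme reaction without inhibitor and -100% = no enzyme wells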
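Reaction rates are the 30-min fluorescence difference (ex 525, em 598 nm) in wells containing 15 nM Sfp, 5 uM rhodamine-CoA and 12.5 uM BHQ-2-YbbR at pH 7.6 with 10 mM MgCl2.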
BAZ2B inh: blocks human BAZ2B; AID 504333; Potency, µM (highest dose often 114 µM), without a hit: at the top dose activity change, negative = inhibition, hits mostly inhibitors; AlphaScreen BAZ2B-H3K14Ac peptide displacement; 360,000 compounds, 4.4% hits; Q9UIF8; also: % is scaled to controls: 0 for no effect and ±100 for the full control effect; nearly all actives have a fitted effect of over 60% in size
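AlphaScreen displacement of biotin-H3(5-23)K14Ac peptide (50 nM final) from BAZ2B (50 nM final) in PBS pH 7.4, 0.01% Tween-20; complex preformed 30 min RT, then compounds (top 110 uM) 30 min RT, beads 20 min dark.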
The depositor's hits bear a star; ? = inconclusive; . = no result given; [ ] = another dose, or the depositor's remark. Calls follow the shape of the dose curve; as a rule, active = well fitted curve in the direction sought with a large enough effect; inconclusive = small, poorly fitted or top-dose-only effect, or another doubt; inactive = no such curve, though single readings can be large; an effect the other way counts as inactive or inconclusive. Potency is read from the fitted curve at half-maximal effect.

SMILES | JMJD2A Tudor inh | G9a block | PLK1 PBD inh | HP1b chromo inh | Sfp PPTase inh | BAZ2B inh
Cc1ccccc1S(=O)(=O)Cc1ccc(C(=O)NCc2ccccc2Cl)o1 | -19% | 4%[59 µM] | . | 25% | . | -8%
Cc1ccc(/C=N/n2c(-c3cccnc3)n[nH]c2=S)o1 | 5µM* | 28µM* | 6% | 40% | 56µM* | ?
CC(=O)c1ccc(S(=O)(=O)NC2CCCCCCC2)cc1 | -14% | 15% | -5% | 23% | 0% | -19%
C[C@H](NS(=O)(=O)c1ccc(Cl)cc1)C(=O)OCC(=O)Nc1cc(S(=O)(=O)N2CCOCC2)ccc1Cl | -15% | . | -6% | 12% | . | .
COc1cccc(Cn2c(=O)c(-c3ccc(Cl)cc3)nc3cnc(N4CCNCC4)nc32)c1 | . | 4%[0.501 µM] | . | . | 40µM* | .
O=S(=O)(Nc1ccc2c(c1)nc1n2CCN(Cc2ccccc2)C1)c1ccc(F)cc1 | 89µM* | ? | -17% | 48% | 16% | -32%
O=C(c1cc(-c2ccncc2)nc2ccccc12)N1CCN(Cc2ccccc2)CC1 | -29% | . | -6% | -6% | . | .
Cc1ccc2scc(N3CCCCC3C)c(=O)c2c1 (centres undefined) | ? | -50%[59 µM] | . | 5%[57 µM] | . | -27%
NC(=O)c1ccsc1NC(=O)CCS(=O)(=O)c1ccc(Cl)cc1 | -19% | 35µM* | ? | 27% | . | 1%
COc1ccccc1OCC(=O)N(Cc1ccc(Cl)cc1)CC1CCCO1 (centres undefined) | -12% | 7%[59 µM] | . | 13% | . | 0%
CN1CCN(C2CN(Cc3cn(Cc4ccc(C(F)(F)F)cc4)nn3)S(=O)(=O)C2)CC1 (centres undefined) | . | . | -10% | . | . | .
O=C1C(=Cc2cn(-c3ccccc3)nc2-c2ccc(OCc3ccccc3F)cc2)SC(=S)N1CCS(=O)(=O)O | . | . | 9.5µM* | . | . | .
COc1ccccc1CNC(=O)c1ccc2c(=O)n(CCCN3CCCC3=O)c(=S)[nH]c2c1 | -31% | 9%[59 µM] | -8% | 15% | 18% | ?
CC1=C(/C=C/C(C)=C/C=C/C(C)=C\CO)C(C)(C)CCC1 | . | 25µM* | . | . | -7% | .
O=C(Nc1ccccc1[N+](=O)[O-])c1cncc(Br)c1 | ? | -51% | 30µM* | -11% | 4% | -29%
NC1=NN=C(c2ccc3c(c2)OCCO3)CS1 | -26% | ? | -11% | -5% | 79µM* | -21%
NC(=O)CSc1nc2ccccc2c(=O)n1Cc1ccco1 | -4% | -11%[59 µM] | -8% | 34% | 15% | 3%
COc1ccc(C#Cc2c[nH]c(=O)c3cncnc23)cc1OC | -20% | . | . | 21% | . | .
COc1ccc(CC(=O)Nc2c(C(=O)N3CCN(c4ccccc4F)CC3)oc3ccccc23)cc1OC | -27% | -50%[59 µM] | . | 18% | . | -30%
CCOc1ccc2c(c1)C(C)=CC(C)(C)N2C(=O)Nc1ccccc1 | 56µM* | 50µM* | -9% | ? | ? | 50µM*
O=C(CNc1ccc2ccccc2c1)N/N=C/c1ccc([N+](=O)[O-])o1 | -19% | 2.5µM* | -4% | 5% | 7% | -30%
Cc1ccc(-n2c(-c3ccc(Cl)cc3Cl)n[nH]c2=S)cc1 | -42% | . | -21% | 1% | -5% | 0%
CN(C)C(=O)c1ccc(-c2cncnc2NCc2cccs2)cc1 | . | . | . | . | 50µM* | .
CC(C)c1ccc(/C=N\NC(=O)c2ccc(Cn3cccn3)o2)cc1 | -8% | -1% | -3% | 12% | 8% | -20%
NS(=O)(=O)c1ccc(NC(=O)COC(=O)c2cc(Cl)ccc2[N+](=O)[O-])cc1 | -14% | -5%[59 µM] | -16% | 8% | 4% | -15%
CSc1ccc(C(=O)C2CCCN(C(=O)CCc3c(C)nn(C)c3C)C2)cc1 (centres undefined) | -9% | . | -4% | 14% | . | .
O=S(=O)(c1cccc2cccnc12)N1CCCCC1 | -5% | . | 4% | 17% | 4% | 0%
COc1ccc(Nc2ccnc3ccccc23)cc1 | -11% | -38%[59 µM] | -1% | 35% | -12% | -8%
CCCn1c(O)c(C=Nc2ccccc2)sc1=S | -22%[11.4 µM] | -24% | -10% | 25% | 8% | -12%
